{"source": "PubChem BioAssay", "key": {"[1]": {"biological_target": "6-phosphogluconate dehydrogenase, decarboxylating (Homo sapiens) (UniProt P52209)", "sequence (P52209 whole entry, looked up)": "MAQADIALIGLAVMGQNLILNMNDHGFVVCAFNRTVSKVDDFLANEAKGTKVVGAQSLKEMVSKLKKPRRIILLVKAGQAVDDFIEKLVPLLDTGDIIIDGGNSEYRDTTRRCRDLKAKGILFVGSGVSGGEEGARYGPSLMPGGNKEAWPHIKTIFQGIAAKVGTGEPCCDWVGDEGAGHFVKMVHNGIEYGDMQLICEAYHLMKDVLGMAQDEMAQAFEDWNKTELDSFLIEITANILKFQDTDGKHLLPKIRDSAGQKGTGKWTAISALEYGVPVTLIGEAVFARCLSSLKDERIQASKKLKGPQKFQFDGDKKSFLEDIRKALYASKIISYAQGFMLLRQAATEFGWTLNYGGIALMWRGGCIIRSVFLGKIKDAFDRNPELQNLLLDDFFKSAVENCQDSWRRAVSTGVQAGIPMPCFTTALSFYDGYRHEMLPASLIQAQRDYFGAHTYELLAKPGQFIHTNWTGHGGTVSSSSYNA", "assay": "inhibition of human phosphogluconate dehydrogenase – biochemical, recombinant enzyme, NADPH absorbance, primary screen (AID 1159550;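 active = at least 20% inhibition of 6-phosphogluconate dehydrogenase activity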)", "settings": "recombinant 6PGD, NADPH absorbance 341 nm; at 10 µM; stronger effect = higher value"}, "[2]": {"assay": "EMT-state selective cytotoxicity in co-culture – imaging, PC-3E GFP, TEM4-18 mCherry, primary screen (AID 1345086);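 for all read-outs here: cells exposed to compound for 72 h before imaging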;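 for red/green cell ratio (normalised): normalised mesenchymal count divided by normalised epithelial count so high means epithelial killing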", "settings": "PC-3E GFP / TEM4-18 mCherry co-culture, imaging cell counts, at 1 µM; for red/green cell ratio (normalised): actives lie on both sides, counts scaled to control wells, 1 = unselective"}, "[3]": {"assay": "P. berghei load reduction in hepatocytes – cell-based, HepG2, luciferase luminescence, HepG2 viability, primary screen (AID 624349; in the data active = parasite load remaining mostly below about 12%, no sharp cut-off; inactive = mostly above about 10%;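 note: 100% = mean of DMSO negative control wells on the same plate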)", "settings": "P. berghei liver stage in HepG2, luciferase luminescence, concentration not given here; parasite load remaining: stronger effect = lower value; viability: measured here: HepG2 viability without parasites"}, "[4]": {"assay": "viability loss with induced miR-34 in A549 – imaging, A549 dox-inducible miR-34, nuclei and caspase counts, primary screen (AID 1347080;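 active = compounds whose cell count with miR-34 switched on is under 0.7 times the count with it off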)", "settings": "A549 miR-34 inducible, Hoechst nuclei count, 48 h"}, "[5]": {"assay": "MELAS cybrid and Rieske KO viability enhancers – cell-based, MELAS cybrids, Rieske KO mouse fibroblasts, CellTiter-Glo, primary screen (AID 1508586;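 active = mean z-score across replicates of 1.96 or higher in either the MELAS or the Rieske mutant cell line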;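 note: z relative to plate mean and SD of compound and empty wells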)", "settings": "low glucose"}, "[6]": {"biological_target": "Mitogen-activated protein kinase 7 (Homo sapiens) (UniProt Q13164)", "sequence (Q13164 whole entry, looked up, the tested form may be a part)": "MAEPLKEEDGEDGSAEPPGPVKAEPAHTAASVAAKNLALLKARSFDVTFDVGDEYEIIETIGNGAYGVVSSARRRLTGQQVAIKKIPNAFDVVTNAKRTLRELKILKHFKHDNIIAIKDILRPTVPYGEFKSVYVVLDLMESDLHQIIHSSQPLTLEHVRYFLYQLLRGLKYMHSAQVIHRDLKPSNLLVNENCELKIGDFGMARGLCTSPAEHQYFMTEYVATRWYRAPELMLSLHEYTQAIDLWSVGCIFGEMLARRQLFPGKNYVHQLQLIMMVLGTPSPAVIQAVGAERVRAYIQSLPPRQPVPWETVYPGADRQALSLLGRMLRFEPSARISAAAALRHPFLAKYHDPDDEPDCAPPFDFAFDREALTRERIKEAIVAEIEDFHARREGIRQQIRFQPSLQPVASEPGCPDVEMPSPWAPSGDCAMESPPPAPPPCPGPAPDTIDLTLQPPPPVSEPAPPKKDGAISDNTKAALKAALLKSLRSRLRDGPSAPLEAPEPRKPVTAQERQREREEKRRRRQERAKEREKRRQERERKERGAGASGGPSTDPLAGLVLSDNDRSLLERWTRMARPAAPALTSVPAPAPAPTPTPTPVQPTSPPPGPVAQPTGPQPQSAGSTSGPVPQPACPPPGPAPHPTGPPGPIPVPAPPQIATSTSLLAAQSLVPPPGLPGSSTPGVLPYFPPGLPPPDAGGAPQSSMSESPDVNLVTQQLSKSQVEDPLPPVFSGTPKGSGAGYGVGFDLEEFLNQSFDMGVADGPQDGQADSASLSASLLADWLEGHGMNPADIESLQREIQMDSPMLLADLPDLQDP", "assay": "Gal4-ERK5 driven luciferase induction – cell-based, HTS, primary screen (AID 1508626;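 active = luciferase signal above three times the same-plate solvent-only control wells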;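 note: luciferase driven by Gal4-ERK5 fusion binding five Gal4 sites before minimal TATA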)", "settings": "HeLa Gal4-ERK5 transactivation, 18 h, at 5 µM, stronger effect = higher value"}, "[7]": {"assay": "galactose survival enhancers in mitochondrial complex I cybrids – cell-based, galactose medium, ATP luminescence, primary screen (AID 1645843;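 active = z-score of at least 1.8 in each of two replicates, scored against plate mean and spread of sample wells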;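 note: positive z means more ATP and so rescue of galactose-driven cybrid death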)", "settings": "complex I mutant cybrid cells, 72 h, stronger effect = higher value"}, "[8]": {"assay": "blockers of polyQ-driven CASP3 activation – cell-based (AID 1583)", "settings": "polyglutamine-induced caspase-3 activation, cell assay; stronger effect = higher value; concentration not given here"}, "[9]": {"assay": "yeast 75Q aggregation reduction – 75Q-TubU reporter (AID 1593)", "settings": "Yeast 75Q polyglutamine aggregation reporter"}, "[10]": {"assay": "restoration of touch response, mutant HTT neurons – whole organism, C. elegans mechanosensory neurons, N-terminal huntingtin (AID 1599)", "settings": "C. elegans polyQ-huntingtin mechanosensory neurons, stronger effect = higher value"}, "[11]": {"assay": "blockers of cytochrome c efflux from mitochondria – biochemical, purified mitochondria (AID 1603);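 note: mouse liver mitochondria challenged with calcium chloride; signal normalized to the plate average as 100%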", "settings": "stronger effect = lower value"}, "[12]": {"assay": "polyglutamine aggregate formation blockers (AID 1604)", "settings": "polyglutamine-induced protein aggregation inhibition assay; stronger effect = higher value; tested at 2.5 µM"}, "[13]": {"assay": "glutamate transport activators, MN-1 cells, MN-1 cell line (AID 1612);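 note: tested at 1 µM final; 0% = mean of DMSO vehicle wells on each plate; positive means more glutamate uptake than control and negative means less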", "settings": "MN-1 motor neuron cells, stronger effect = higher value"}, "[14]": {"assay": "75Q-TubH aggregate inhibition, S. cerevisiae, yeast (AID 1616)", "settings": "S. cerevisiae 75Q-TubH polyglutamine aggregation suppression; stronger effect = higher value"}, "[15]": {"assay": "GFP-Q80 aggregate reduction, neuronal-like cells, cell-based, NGF-treated PC12, GFPQ80 (AID 1614);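 note: lower means fewer inclusions and 0 means no inclusions at all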", "settings": "PC12 NGF-treated GFP-polyQ80 inclusion reduction"}, "[16]": {"assay": "compounds altering circadian rhythm period length – cell-based, LOPAC library, luminescence reporter (AID 2774; call rule not given here;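 note: values are relative to mean of DMSO wells on each plate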)", "settings": "circadian reporter cells, at 7 µM, actives lie on both sides"}, "[17]": {"tested_on": "Hepatitis C virus NS3 helicase", "assay": "blockers of NS3h binding to ssDNA – biochemical, fluorescence polarization, LOPAC1280 library, primary screen (AID 687035; in the data active = inhibition above about 37%)", "settings": "Purified HCV NS3 helicase, Cy5-dT15 ssDNA binding fluorescence polarization; stronger effect = higher value; concentration not given here"}, "[18]": {"assay": "compounds altering Cy5-DNA-NS3h complex signal – biochemical, LOPAC1280, artefact control for HCV NS3 helicase inhibitor project (AID 687037; call rule not given here)", "settings": "Cy5-DNA-NS3h complex fluorescence interference counterscreen"}, "[19]": {"assay": "blockers of cellular phospholipid synthesis – cell-based, LOPAC library, screen 4, primary screen (AID 1347384; call rule not given here)", "settings": "animal cells, phospholipid biosynthesis inhibition screen; at 10 µM"}, "[20]": {"settings": "measured here: epithelial PC-3E GFP cell survival"}, "[21]": {"settings": "measured here: mesenchymal TEM4-18 mCherry cell survival"}, "[22]": {"settings": "MELAS cybrid survival, CellTiter-Glo 48 h, stronger effect = higher value"}, "[23]": {"settings": "Rieske KO mouse fibroblast survival, CellTiter-Glo 72 h"}}, "note": "Values joined by “and” are separate entries in the source; they are usually repeats but may differ in a detail not shown here. Equal entries are not always repeated. For some assays here: Results with a measured potency or affinity are listed apart. More than one record can exist for a structure, and the calls need not agree. Active and inactive are the calls of the source.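 Rule for the calls, unless noted: active = compounds killing one labelled cell type while sparing the other, by normalised counts and ratio limits, not self-fluorescent; inactive = the rest.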"}
{"smiles": "CCCCCC1C(=O)CCC1CC(=O)OC", "note": "(stereo unspecified)", "values": [{"measurement": "inhibition", "setting": "[1]", "value": "6.35% (inactive)"}, {"measurement": "red/green cell ratio (normalised)", "setting": "[2]", "value": "0.86 (inactive)"}, {"measurement": "normalised cell number", "setting": "[2]; [20]", "value": 1.26}, {"measurement": "normalised cell number", "setting": "[2]; [21]", "value": 1.08}]}
{"smiles": "CC(=O)c1ccc[nH]1", "values": [{"measurement": "inhibition", "setting": "[1]", "value": "13.8% (inactive)"}, {"measurement": "red/green cell ratio (normalised)", "setting": "[2]", "value": "0.97 (inactive)"}, {"measurement": "normalised cell number", "setting": "[2]; [20]", "value": 1.06}, {"measurement": "normalised cell number", "setting": "[2]; [21]", "value": 1.03}]}
{"smiles": "CCCCCCCCCCCC1=C(O)C(=O)C=C(O)C1=O", "values": [{"measurement": "parasite load remaining", "setting": "[3]", "value": "136% (inactive)"}, {"measurement": "viability", "setting": "[3]", "value": 84.4, "unit": "%"}, {"measurement": "inhibition", "setting": "[1]", "value": "15% (inactive)"}, {"measurement": "red/green cell ratio (normalised)", "setting": "[2]", "value": "0.91 (inactive)"}, {"measurement": "normalised cell number", "setting": "[2]; [20]", "value": 1.09}, {"measurement": "normalised cell number", "setting": "[2]; [21]", "value": 1}, {"measurement": "fold change", "setting": "[4]; stronger effect = lower value, cell number ratio, induced over uninduced", "value": "0.793 (inactive) and 1.27 (inactive)"}, {"measurement": "fold change", "setting": "[4]; measured here: relative caspase fold change +Dox/-Dox", "value": "2.63 and 0.764"}, {"measurement": "cell count", "setting": "[4]; measured here: total cells with miR-34 induction, stronger effect = lower value", "value": "7270 and 2440"}, {"measurement": "cell count", "setting": "[4]; measured here: total cells without miR-34 induction", "value": "9160 and 1930"}, {"measurement": "z-score", "setting": "[5]; [22]", "value": "-0.242 (inactive)"}, {"measurement": "z-score", "setting": "[5]; [23]", "value": -0.154}, {"measurement": "luciferase signal", "setting": "[6]", "value": "40 AU (inactive)"}, {"measurement": "z-score", "setting": "[7]", "value": "-0.595 (inactive)"}]}
{"smiles": "COc1cc(CNC(=O)CCCC/C=C/C(C)C)ccc1O", "values": [{"measurement": "inhibition", "setting": "[8]", "value": -19.2, "unit": "%"}, {"measurement": "score", "setting": "[9]", "value": 0.57}, {"measurement": "rescue above control", "setting": "[10]", "value": 10.3}, {"measurement": "cytochrome c release ratio", "setting": "[11]", "value": 1.29}, {"measurement": "inhibition of aggregation", "setting": "[12]", "value": 71.9, "unit": "%"}, {"measurement": "glutamate uptake change", "setting": "[13]", "value": -9.59, "unit": "%"}, {"measurement": "aggregation suppression score", "setting": "[14]", "value": 0.5}, {"measurement": "inhibition", "setting": "[1]", "value": "18.7% (inactive)"}, {"measurement": "red/green cell ratio (normalised)", "setting": "[2]", "value": "0.88 (inactive)"}, {"measurement": "normalised cell number", "setting": "[2]; [20]", "value": 1.14}, {"measurement": "normalised cell number", "setting": "[2]; [21]", "value": 1}, {"measurement": "z-score", "setting": "[5]; [22]", "value": "-0.437 (inactive)"}, {"measurement": "z-score", "setting": "[5]; [23]", "value": -0.16}, {"measurement": "luciferase signal", "setting": "[6]", "value": "32 AU (inactive)"}, {"measurement": "z-score", "setting": "[7]", "value": "0.07 (inactive) and 0.225 (inactive)"}]}
{"smiles": "O=C(/C=C/C(=O)Oc1ccccc1C(=O)O)Oc1ccccc1C(=O)O", "values": [{"measurement": "inhibition", "setting": "[1]", "value": "-15.7% (inactive)"}, {"measurement": "red/green cell ratio (normalised)", "setting": "[2]", "value": "1.09 (inactive)"}, {"measurement": "normalised cell number", "setting": "[2]; [20]", "value": 1.17}, {"measurement": "normalised cell number", "setting": "[2]; [21]", "value": 1.27}]}
{"smiles": "COc1cc(-c2coc3cc(OCc4ccccc4)c(OC)c(O)c3c2=O)cc(O)c1OC", "values": [{"measurement": "inhibition", "setting": "[1]", "value": "9.07% (inactive)"}, {"measurement": "red/green cell ratio (normalised)", "setting": "[2]", "value": "0.97 (inactive)"}, {"measurement": "normalised cell number", "setting": "[2]; [20]", "value": 1.1}, {"measurement": "normalised cell number", "setting": "[2]; [21]", "value": 1.07}]}
{"smiles": "O=C(O)CCC(=O)OCC(NC(=O)C(Cl)Cl)C(O)c1ccc([N+](=O)[O-])cc1", "note": "(stereo unspecified)", "values": [{"measurement": "inhibition", "setting": "[1]", "value": "1.37% (inactive)"}, {"measurement": "red/green cell ratio (normalised)", "setting": "[2]", "value": "1.01 (inactive)"}, {"measurement": "normalised cell number", "setting": "[2]; [20]", "value": 1.15}, {"measurement": "normalised cell number", "setting": "[2]; [21]", "value": 1.16}]}
{"smiles": "O=c1cc(-c2ccc(O)cc2)oc2cc(O)cc(O)c12", "values": [{"measurement": "inhibition", "setting": "[8]", "value": 0.12, "unit": "%"}, {"measurement": "score", "setting": "[9]", "value": 1.67}, {"measurement": "rescue above control", "setting": "[10]", "value": 2.14}, {"measurement": "cytochrome c release ratio", "setting": "[11]", "value": 3.46}, {"measurement": "inhibition of aggregation", "setting": "[12]", "value": -7.84, "unit": "%"}, {"measurement": "glutamate uptake change", "setting": "[13]", "value": -6.97, "unit": "%"}, {"measurement": "inclusion score", "setting": "[15]", "value": 1.5}, {"measurement": "aggregation suppression score", "setting": "[14]", "value": 1.4}, {"measurement": "period change", "setting": "[16]", "value": "0.02 h (inactive)"}, {"measurement": "parasite load remaining", "setting": "[3]", "value": "95.8% (inactive) and 11.3% (inactive) and 116% (inactive)"}, {"measurement": "viability", "setting": "[3]", "value": "94.9% and 100% and 77.5%"}, {"measurement": "inhibition", "setting": "[17]", "value": "-1% (inactive)"}, {"measurement": "fluorescence ratio (interference)", "setting": "[18]", "value": "1 (inactive)"}, {"measurement": "inhibition", "setting": "[1]", "value": "-0.0494% (inactive)"}, {"measurement": "red/green cell ratio (normalised)", "setting": "[2]", "value": "0.91 (inactive)"}, {"measurement": "normalised cell number", "setting": "[2]; [20]", "value": 1.2}, {"measurement": "normalised cell number", "setting": "[2]; [21]", "value": 1.09}, {"measurement": "outcome", "setting": "[19]", "value": "inactive"}, {"measurement": "z-score", "setting": "[5]; [22]", "value": "-0.412 (inactive)"}, {"measurement": "z-score", "setting": "[5]; [23]", "value": 0.346}, {"measurement": "luciferase signal", "setting": "[6]", "value": "64 AU (inactive)"}, {"measurement": "z-score", "setting": "[7]", "value": "2.56 (active) and -0.305 (inactive)"}]}
